Reference: PubChem BioAssay (EPA / NIEHS)
Calls of active or inactive are those of the source. The calls were made as follows: active = hit-call score of the fitted dose curve at least 0.9, where 1 is the maximum; inactive = score below 0.9.

Molecular target: Hepatocyte nuclear factor 6 (Homo sapiens) (UniProt Q9UBC0)
Assay: ATG_HNF6_CIS: Attagene CIS-FACTORIAL HepG2 Assay for human Hepatocyte Nuclear Factor 6 (HNF6) (AID 2282952)
Conditions: HepG2 Attagene cis-factorial HNF6 reporter transcription; actives raise or lower the signal
Procedure, shortened: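 Readout: fluorescent reporter-transcript fragments resolved by capillary electrophoresis after RT-PCR, reflecting endogenous factor activity in transfected HepG2. Exposure 24 h. Gain or loss of signal fitted bidirectionally against DMSO.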

Sequence of Hepatocyte nuclear factor 6 (Homo sapiens) (Q9UBC0 whole entry, looked up): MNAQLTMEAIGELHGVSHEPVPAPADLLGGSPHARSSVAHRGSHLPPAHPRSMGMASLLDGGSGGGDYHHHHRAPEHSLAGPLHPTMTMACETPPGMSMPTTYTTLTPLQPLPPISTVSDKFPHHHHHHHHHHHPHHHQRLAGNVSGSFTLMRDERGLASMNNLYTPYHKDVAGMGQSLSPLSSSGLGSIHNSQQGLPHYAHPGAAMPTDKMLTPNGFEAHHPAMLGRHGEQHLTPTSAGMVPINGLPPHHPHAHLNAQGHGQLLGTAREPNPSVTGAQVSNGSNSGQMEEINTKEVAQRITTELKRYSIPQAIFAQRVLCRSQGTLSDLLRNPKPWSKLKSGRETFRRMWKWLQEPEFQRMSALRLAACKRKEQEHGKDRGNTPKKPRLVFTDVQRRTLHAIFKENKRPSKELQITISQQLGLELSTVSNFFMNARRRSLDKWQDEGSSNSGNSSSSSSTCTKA

SMILES | outcome | AC50
O=C(O)CC(O)C(=O)O (stereo unspecified) | inactive | –
CC(C)=CCCC(C)=CC=O | inactive | –
C=CC(=C)CCC=C(C)C | inactive | –
CC[C@H]1OC(=O)[C@H](C)[C@@H](O[C@H]2C[C@@](C)(OC)[C@@H](O)[C@H](C)O2)[C@H](C)[C@@H](O[C@@H]2O[C@H](C)C[C@H](N(C)C)[C@H]2O)[C@](C)(O)C[C@@H](C)C(=O)[C@H](C)[C@@H](O)[C@]1(C)O | inactive | –
O=C1CCC(N2C(=O)c3ccccc3C2=O)C(=O)N1 (stereo unspecified) | inactive | –
C[C@](N)(Cc1ccc(O)c(O)c1)C(=O)O | inactive | –
Nc1cccc(N)c1 | inactive | –
Cn1c(=O)c2c(ncn2C)n(C)c1=O | inactive | –
Nc1nc2ncc(CNc3ccc(C(=O)N[C@@H](CCC(=O)O)C(=O)O)cc3)nc2c(=O)[nH]1 | inactive | –
CC(=O)OCCC(C)C | inactive | –
O=P(OC(CCl)CCl)(OC(CCl)CCl)OC(CCl)CCl | – | 153 µM (active)
CCCC(=O)OCC | inactive | –
COc1cccc(-c2ccc(/C=C\CN3CCCCCC3)cc2Cl)c1 | inactive | –
O=C(OC[C@H]1O[C@@H](OC(=O)c2cc(O)c(O)c(OC(=O)c3cc(O)c(O)c(O)c3)c2)[C@H](OC(=O)c2cc(O)c(O)c(OC(=O)c3cc(O)c(O)c(O)c3)c2)[C@@H](OC(=O)c2cc(O)c(O)c(OC(=O)c3cc(O)c(O)c(O)c3)c2)[C@@H]1OC(=O)c1cc(O)c(O)c(OC(=O)c2cc(O)c(O)c(O)c2)c1)c1cc(O)c(O)c(OC(=O)c2cc(O)c(O)c(O)c2)c1 | inactive | –
CCOCCOCCOCCO | inactive | –
O=C(O)c1cccc(N(Cc2cccnc2)c2ccc(OC(F)F)c(OC(F)F)c2)c1 | inactive | –
